Bioassay records deposited in PubChem BioAssay by several laboratories.
An excerpt weighted towards active compounds, which were near 3.1% of everything screened.
BoNT-A LC inh2 – blocks Botulinum neurotoxin A light chain protease; AID 588499; multiplex microsphere protease substrate cleavage, flow cytometry; hit rate 0.17% among 360,000; inhibition, % at 10 µM; further: plate controls were buffer without enzyme for full effect and enzyme alone for no effect
Autofluor counter – flagged as autofluorescent in microsphere protease counterscreen. AID 624483. compound autofluorescence counterscreen, microsphere flow cytometry; hits give high values. fluorescence intensity (no concentration beside the values). hit rate 3.1% among 360,000; in the data active means fluorescence intensity above about 16000; inconclusive means no clear call, values can overlap the other calls
PriA SSB inh – blocks PriA binding to SSB C-terminal tail; AlphaScreen SSBct-PriA binding, biotinylated peptide; inhibition, % at 33 µM; hit rate 0.6% among 430,000; in the data active means inhibition mostly above about 37%, no sharp cut-off; inactive means mostly below about 20%;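 further: plate controls were negative control peptide for no effect and reference peptide for full effect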
Anthrax LF prot – blocks Bacillus anthracis lethal factor protease; P15917; multiplex microsphere protease cleavage assay, LF; inhibition, % at 10 µM; hit rate 0.12% among 360,000; further: plate controls were buffer without enzyme for full effect and enzyme alone for no effect
Target sequence (P15917 whole entry, looked up): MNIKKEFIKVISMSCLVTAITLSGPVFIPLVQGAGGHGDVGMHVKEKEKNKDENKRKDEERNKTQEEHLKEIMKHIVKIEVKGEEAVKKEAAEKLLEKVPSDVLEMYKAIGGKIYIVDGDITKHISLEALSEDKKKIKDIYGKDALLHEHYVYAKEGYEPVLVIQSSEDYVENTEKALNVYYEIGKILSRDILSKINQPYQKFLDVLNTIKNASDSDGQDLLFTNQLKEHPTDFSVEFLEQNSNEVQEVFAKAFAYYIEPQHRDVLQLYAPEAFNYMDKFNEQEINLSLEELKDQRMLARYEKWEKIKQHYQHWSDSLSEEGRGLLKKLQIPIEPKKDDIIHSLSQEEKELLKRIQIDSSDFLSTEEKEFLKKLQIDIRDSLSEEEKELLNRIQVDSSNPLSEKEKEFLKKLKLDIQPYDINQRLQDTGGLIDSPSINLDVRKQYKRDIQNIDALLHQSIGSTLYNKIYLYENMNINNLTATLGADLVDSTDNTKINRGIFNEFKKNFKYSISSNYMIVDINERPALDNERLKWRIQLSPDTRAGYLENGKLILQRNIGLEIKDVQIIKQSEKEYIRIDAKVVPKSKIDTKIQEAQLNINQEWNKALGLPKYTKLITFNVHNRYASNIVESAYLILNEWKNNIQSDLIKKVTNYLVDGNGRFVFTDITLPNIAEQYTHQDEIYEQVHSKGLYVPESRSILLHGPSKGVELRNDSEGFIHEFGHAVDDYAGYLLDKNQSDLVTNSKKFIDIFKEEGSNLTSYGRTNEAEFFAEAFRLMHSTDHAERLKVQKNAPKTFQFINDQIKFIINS
BoNT F protease – BoNT F light chain protease inhibition. Multiplex microsphere protease cleavage assay, flow cytometry. inhibition, % at 10 µM. hit rate 0.22% among 360,000; in the data active means inhibition above about 35%, passing the limit was not always enough; inconclusive means no clear call, values can overlap the other calls; further: plate controls were buffer without enzyme for full effect and enzyme alone for no effect
* = called active by the depositor; ! = not active in a repeat. Unless noted, no stated cut-off is given here; in the data, active means inhibition above about 30%; inconclusive means no clear call, values can overlap the other calls; inactive means below that.

Screening Cc1ccc(OCC(O)Cn2c(=N)n(Cc3ccccc3)c3ccccc32)cc1 (stereo not drawn) returned BoNT-A LC inh2 -1, Autofluor counter 22794*, PriA SSB inh 13, Anthrax LF prot -3 and BoNT F protease -3.
`O=C(CSc1ccc2nnc(-c3ccncc3)n2n1)N1CCOCC1` gave PriA SSB inh -8.
CCOc1ccc(S(=O)(=O)n2cc(-c3ccccc3)c(N)n2)cc1 was read as BoNT-A LC inh2 -2, Autofluor counter 23986*, PriA SSB inh -16, Anthrax LF prot -3 and BoNT F protease -4.
Screening COc1ccc(Cc2nnc(SCC(=O)NCCc3ccccc3)o2)cc1 returned BoNT-A LC inh2 inconclusive, Autofluor counter 21339*, PriA SSB inh -6, Anthrax LF prot -1 and BoNT F protease -7.
For Cc1c(-c2ccccc2)nc(N)c(C#N)c1-c1ccco1 the results were BoNT-A LC inh2 0, Autofluor counter 20557*, PriA SSB inh -3, Anthrax LF prot 0 and BoNT F protease -2.
Cc1cc(C)n(CCO)c(=O)n1 was read as BoNT-A LC inh2 inconclusive, Autofluor counter 20285*, PriA SSB inh -5, Anthrax LF prot 1 and BoNT F protease 2.
`O=S(=O)(NCCNc1ccc(Nc2ccccn2)nn1)c1ccccc1Cl` gave PriA SSB inh 89*.
Screening O=C1CN(C(=O)c2nc3ccccc3s2)c2ccccc2N1 returned PriA SSB inh -9.
For CCCN1CCCc2cc(CCNC(=O)c3cccc(F)c3)ccc21 the results were PriA SSB inh 41*.
O=c1n(CCNS(=O)(=O)C2CC2)nc(-c2cccnc2)n1C1CC1 was read as PriA SSB inh -20.
`CC(C)(C)NC(=O)CSc1nc(-c2ccccc2)c(-c2ccccc2)[nH]1` gave BoNT-A LC inh2 0, Autofluor counter 23364*, PriA SSB inh 19, Anthrax LF prot -13 and BoNT F protease 0.
Screening Cc1ccc(N(Cc2ccccc2)C(=O)c2cccc(S(=O)(=O)N3CCOCC3)c2)cc1 returned BoNT-A LC inh2 -2, Autofluor counter 4639, PriA SSB inh -18, Anthrax LF prot 3 and BoNT F protease 0.
Screening C=CCON=CC1C(=O)CC(C)(C)CC1=O returned PriA SSB inh -8.
For CCOc1ccccc1NC(=O)CSc1nc(-c2ccccc2)cc(=O)[nH]1 the results were PriA SSB inh -1.
For COc1cc(C(=O)Nc2ccncc2)cc(OC)c1OC the results were BoNT-A LC inh2 0, Autofluor counter 10518, PriA SSB inh 4, Anthrax LF prot 1 and BoNT F protease 2.
`O=C(O)CCC(=NNc1ccccc1[N+](=O)[O-])c1cccs1` gave PriA SSB inh 42*.
For Cc1ccc(C)c(OCCCCn2ccnc2)c1 the results were BoNT-A LC inh2 0, Autofluor counter 10363, PriA SSB inh -2, Anthrax LF prot 2 and BoNT F protease 0.
CNc1nc(NN=Cc2cc([N+](=O)[O-])ccc2F)nc(Nc2ccccc2)n1 was read as PriA SSB inh 1.
O=S(=O)(NCCn1ccnc1-c1ncccn1)c1ccc2c(c1)CCCC2 was read as PriA SSB inh 96*.
Cc1cccc2cc(/C=C3\N=C(c4ccccc4)OC3=O)c(N3CCOCC3)nc12 was read as BoNT-A LC inh2 124*, Autofluor counter 3098, PriA SSB inh 22, Anthrax LF prot 65* and BoNT F protease 41*.
`Cc1ccc(C)c(-n2ccn(CC(=O)c3ccc(F)cc3)c(=O)c2=O)c1` gave PriA SSB inh -20.
Screening O=[N+]([O-])c1cccc(C(=Nc2cccc(Cl)c2)NO)c1 returned BoNT-A LC inh2 1, Autofluor counter 8778, PriA SSB inh -18, Anthrax LF prot -2 and BoNT F protease 7.
For O=C(NCc1ccccc1)C1C2C=CC3(CN(Cc4cccnc4)C(=O)C13)O2 (stereo not drawn) the results were BoNT-A LC inh2 2, Autofluor counter 19359*, PriA SSB inh -13, Anthrax LF prot -2 and BoNT F protease 1.
CCN(Cc1ccccc1)S(=O)(=O)c1ccc(C(=O)N(CCCN(C)C)c2nc3c(C)c(C)ccc3s2)cc1 was read as BoNT-A LC inh2 -1, Autofluor counter 4629, PriA SSB inh 39*!, Anthrax LF prot -6 and BoNT F protease -4.
For CCSc1ccccc1C(=O)N(CCN(C)C)c1nc2ccc(F)cc2s1 the results were PriA SSB inh 11.
Cc1cc2c(c(=O)[nH]1)C1(C(=O)Nc3ccccc31)C(C#N)=C(N)O2 (stereo not drawn) was read as PriA SSB inh -7.
